KCNQ2 inh: inhibitors of rat KCNQ2 potassium channel | O88943 | CHO-K1 KCNQ2, FluxOR thallium flux, 20 min; stronger effect = lower value | B-score at 10 µM | hit rate 1.1% among 310,000 | AID 2156;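 active means fluorescence ratio B-score at most minus 3 library SDs, with starting brightness B-score within 2 library SDs, cut at about -5.5 in these data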
Target sequence (O88943 whole entry, looked up): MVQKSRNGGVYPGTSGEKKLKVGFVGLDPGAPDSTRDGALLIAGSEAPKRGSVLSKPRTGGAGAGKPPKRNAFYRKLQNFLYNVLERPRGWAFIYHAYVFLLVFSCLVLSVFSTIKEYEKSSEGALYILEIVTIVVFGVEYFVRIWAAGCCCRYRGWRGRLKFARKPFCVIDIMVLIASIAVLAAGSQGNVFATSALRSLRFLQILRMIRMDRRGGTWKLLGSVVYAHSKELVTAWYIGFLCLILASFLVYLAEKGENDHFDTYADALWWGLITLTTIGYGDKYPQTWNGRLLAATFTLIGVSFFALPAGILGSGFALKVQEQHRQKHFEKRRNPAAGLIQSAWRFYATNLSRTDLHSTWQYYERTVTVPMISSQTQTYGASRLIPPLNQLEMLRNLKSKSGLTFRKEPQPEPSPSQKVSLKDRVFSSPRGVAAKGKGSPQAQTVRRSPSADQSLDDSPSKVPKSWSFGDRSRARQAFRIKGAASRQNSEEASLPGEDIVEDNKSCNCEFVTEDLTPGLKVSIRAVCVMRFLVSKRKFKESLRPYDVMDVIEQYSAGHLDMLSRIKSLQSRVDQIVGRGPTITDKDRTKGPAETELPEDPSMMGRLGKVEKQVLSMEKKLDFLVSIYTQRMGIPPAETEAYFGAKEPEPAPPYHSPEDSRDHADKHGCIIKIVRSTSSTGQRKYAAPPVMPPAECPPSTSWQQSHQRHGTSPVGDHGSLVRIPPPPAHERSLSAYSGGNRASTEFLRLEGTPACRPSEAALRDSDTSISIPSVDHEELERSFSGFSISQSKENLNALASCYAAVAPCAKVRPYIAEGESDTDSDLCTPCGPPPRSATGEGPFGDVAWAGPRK
KCNQ2 pot: enhances the rat KCNQ2 potassium channel; B-score at 10 µM; AID 2239; hit rate 0.54% among 310,000; CHO-K1 KCNQ2, FluxOR thallium flux fluorescence; stronger effect = higher value;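 active means fluorescence ratio B-score at least 3 SD of library B-scores, with initial fluorescence B-score within 3 of them, cut at about 5.3 in these data; same plate scores as AID 2156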;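 further: B-score of peak minus minimum over baseline fluorescence ratio after K+ and Tl+ stimulus; positive B-score means potentiation of KCNQ2 with more thallium influx and brighter signal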
Active calls of the source: *; i = inactive; · = no result given. In the library only some 1.6% were active in any assay of this set; here they are far more common.

SMILES	KCNQ2 inh	KCNQ2 pot
O=C(Nc1c(F)cc(F)cc1Br)c1ccco1	i	·
C=CCc1cccc(/C=N/NC(=O)CNc2ccccc2OC)c1O	i	6.2*
CCOc1c(Cl)cc(CNCC(C)C)cc1OC	i	0.97
COC(=O)c1ccc(-c2nc3cc(N)ccc3o2)cc1	i	0.54
COc1ccccc1N1CCN(/N=C/c2cc(OC)c(OC)c(OC)c2)CC1	i	·
O=C(NCCc1ccccc1)c1nccc2ccccc12	i	0.11
CCc1ccc(-c2cc(C)no2)cc1S(=O)(=O)N1CCC(C)CC1	i	·
O=C(CCCCN1CCCCC1)c1ccccc1	i	0.54
N#Cc1nc(-c2ccc([N+](=O)[O-])cc2)oc1N1CCCCC1	i	·
C=CCc1cccc(/C=N/NC(=O)CNc2cccc3ccccc23)c1O	i	0.98
CCn1c(SCC(=O)NC(=O)NCc2ccco2)nc2sc(C)c(C)c2c1=O	i	6*
Cc1ccccc1N1CCN(c2ncnc3c2cnn3Cc2ccc(Cl)cc2)CC1	-5.7*	-5.7
CCOc1cc(CNc2ccccc2)cc(Br)c1OCC(=O)NC(C)(C)C	-5.9*	-5.9
O=C(COc1ccc([N+](=O)[O-])cc1)Nc1cccnc1	i	·
CC(NCC(O)COCCC12CC3CC(CC(C3)C1)C2)c1ccccc1 (configuration not stated)	-7.7*	-7.7
COc1ccc2c(c1)C(C)CC(C)(C)N2C(=O)CSc1nc2ccccc2s1 (configuration not stated)	-7.5*	-7.5
O=C(CCN1Cc2ccccc2C1)c1ccc2c(c1)OCCO2	-5.9*	-5.9
O=C(O)c1ccc(/C=N/NC(=O)c2cc3c(ccc4ccccc43)o2)cc1	i	0.1
C[C@H]1COC2=C1C(=O)C(=O)c1c2ccc2c1CCCC2(C)C	-6.2*	-6.2
OCCC1CN(CC2CCCCC2)CCN1C1CCCC1 (configuration not stated)	i	0.37
CC(C)(C)NC(=O)C(=O)NNC(=O)COc1ccc(Br)cc1	i	6.2*
CCN1CCN(CCNC(=O)c2ccc(CS(=O)c3ccc(Br)cc3)o2)CC1 (configuration not stated)	i	5.6*
O=C(Sc1cccc2cccnc12)c1ccccc1Br	-6.2*	-6.2
Cc1nc2nc(SCC(=O)O)nn2c(C)c1Cc1ccccc1Cl	i	0.12
CCc1ccc(NC(=O)c2noc(C(C)C)c2[N+](=O)[O-])cc1	i	·
SMILES	KCNQ2 inh	KCNQ2 pot
COc1ccc(OC)c(S(=O)(=O)NCCCN2CCCC2=O)c1	i	0.72
CSc1ncc(Cl)c(C(=O)Nc2nnc(SC)s2)n1	i	0.02
CNC(=O)CSc1nc2ccccc2c(=O)n1C1CCCCC1	i	·
O=C1OC(c2ccccc2)=NC12CC2c1ccc(Cl)cc1 (configuration not stated)	i	·
Cc1cc(C)nc(NS(=O)(=O)c2ccc(NC(=O)c3cccc(N4C(=O)CCC4=O)c3)cc2)n1	i	·
CN(C(=O)COC(=O)c1ccc(Cl)c(N)c1)c1ccccc1	i	·
Cn1c(=O)n(C)c2cc(NC(=O)C(F)(F)F)ccc21	i	·
CCCCCCCSc1nc(N)cc(=O)[nH]1	i	·
COc1ccc(CC(=O)Nc2ccccc2N2CCOCC2)cc1OC	i	0.11
Cc1ccc(Cl)cc1N1CCN(Cc2cc3c(cc2O)CCC3)CC1	-6*	-6
COc1nnc(-c2ccc(N3CCOCC3)c(NC(=O)C3CCCCC3)c2)c2ccccc12	i	·
Cc1onc(-c2ccccc2)c1C(=O)N/N=C/c1cn(C)c2ccccc12	-6.4*	-6.4
COc1ccc(CC(=O)Nc2cccc(/C(C)=N/NC(=O)c3cccc([N+](=O)[O-])c3)c2)cc1	-6*	-6
Cc1ccc(/C=C/C(=O)N2CCN(c3cccc(C(F)(F)F)c3)CC2)cc1	i	·
COc1cc(/C=C(/NC(=O)c2ccccc2)C(=O)Nc2ccccc2)c([N+](=O)[O-])cc1OC	-6.6*	-6.6
CCC(=O)Nc1cc(C(=O)O)ccc1Sc1ccccc1	i	0.02
O=C(CCCCCCCC(=O)c1ccccc1)c1ccccc1	-6.2*	-6.2
CN(C)CCN(C(=O)c1ccc2ccccc2c1)c1nc2c(F)cccc2s1	i	·
CCOC(=O)/C(O)=C/c1ncc(C(F)(F)F)cc1Cl	i	·
COc1ccc(C(=O)N/C(=C/c2cccnc2)C(=O)Nc2cccc(C(C)=O)c2)cc1OC	i	0.79
COc1ccc(-c2cc(C(=O)N(C)CCc3ccc(OC)c(OC)c3)c3ccccc3n2)cc1	-5.6*	-5.6
CC1=C(C(=O)OC2CCCCCC2)C(c2ccc(C)o2)C2=C(CCCC2=O)N1 (configuration not stated)	i	0.82
Cc1ccccc1NC(=O)Cn1c(C)nc2ccc(N)cc2c1=O	i	0.03
CCOC(=O)N1CCN(CC(O)COc2ccccc2C(C)C)CC1 (configuration not stated)	i	0.55
CNC(=S)Nc1sc2c(c1C(=O)OC)CCC2	i	5.6*
SMILES	KCNQ2 inh	KCNQ2 pot
CC1=C(/C=C/C(=O)O)C(C)(C)CCC1	i	0.54
Cc1cccc(C(C)C)c1NC(=O)COC(=O)CCN1C(=O)C2CC=CCC2C1=O (configuration not stated)	i	·
CCN(CC)S(=O)(=O)c1ccc(-c2nnc(SC)o2)cc1	i	1.1
CC(C)(C)OC(=O)N1CCC[C@H]1c1nnc(SCc2ccccc2)o1	i	·
O=C(CSc1nnnn1-c1ccccc1)NC1CCCc2ccccc21 (configuration not stated)	i	·
O=S(=O)(c1ccc(Cl)c(NC(=S)Nc2ccccc2N2CCOCC2)c1)N1CCOCC1	i	0.82
CCOC(=O)c1c(N)sc(N)c1C(=O)OCC	i	9.7*
O=C(NCC(c1cccs1)N1CCOCC1)c1ccccc1NS(=O)(=O)c1ccc(Cl)cc1 (configuration not stated)	i	·
CCOc1ccc(NC(=O)CCCn2c(=S)[nH]c3ccsc3c2=O)cc1	i	·
O=C(Nc1cccc(N=Cc2cc(Cl)cc(Br)c2O)c1)c1ccco1	i	10*
CCCn1c(=O)c(C(=O)NCc2ccncc2)c(O)c2ccccc21	i	0.05
CC(=O)Nc1ccccc1OCC(=O)NC(C)c1ccccc1 (configuration not stated)	i	0.9
COc1ccc(C(=O)Nc2ccccc2C(=O)N/N=C/c2cccc3ccccc23)cc1	-5.8*	-5.8
CC(C)CN(CC(C)C)S(=O)(=O)c1cc([N+](=O)[O-])ccc1N1CCCCCC1	-6.1*	-6.1
COc1ccc(CC2(C)OC(c3ccc([N+](=O)[O-])cc3)=NN2C(C)=O)cc1 (configuration not stated)	-6.2*	-6.2
COc1cc(/C=N/NC(=O)c2csc3c2CCCC3)ccc1OCCN1CCOCC1	i	·
